Data reported in PubChem BioAssay AID624330 (Southern Research Specialized Biocontainment Screening …, 2012).
Among all 340,000 compounds or so, about 2,100 (0.62%) were called active.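 The calls were made as follows: active = first-screen hits whose inhibition reached a set limit at any dose in the follow-up dose series; inconclusive = inhibition above the set first-screen limit but never retested; inactive = the rest.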 Not all results are given here. Measured potencies and affinities stand elsewhere.

The compounds below were run against Rac GTPase-activating protein 1 (Homo sapiens) (UniProt Q9H0H5) (assay: blockers of MgcRacGAP-driven Rac1 GTP hydrolysis – biochemical, ADP Hunter fluorescence, primary and confirmatory, confirmation (AID 624330;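 also: fluorescence reports GDP produced by GAP-driven GTP hydrolysis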)). Settings: MgcRacGAP-stimulated Rac1 GTP hydrolysis, at 30 µM, hits give high values, GST-tagged Rac1 F28L mutant substrate.
Sequence of Rac GTPase-activating protein 1 (Homo sapiens) (Q9H0H5 whole entry, looked up): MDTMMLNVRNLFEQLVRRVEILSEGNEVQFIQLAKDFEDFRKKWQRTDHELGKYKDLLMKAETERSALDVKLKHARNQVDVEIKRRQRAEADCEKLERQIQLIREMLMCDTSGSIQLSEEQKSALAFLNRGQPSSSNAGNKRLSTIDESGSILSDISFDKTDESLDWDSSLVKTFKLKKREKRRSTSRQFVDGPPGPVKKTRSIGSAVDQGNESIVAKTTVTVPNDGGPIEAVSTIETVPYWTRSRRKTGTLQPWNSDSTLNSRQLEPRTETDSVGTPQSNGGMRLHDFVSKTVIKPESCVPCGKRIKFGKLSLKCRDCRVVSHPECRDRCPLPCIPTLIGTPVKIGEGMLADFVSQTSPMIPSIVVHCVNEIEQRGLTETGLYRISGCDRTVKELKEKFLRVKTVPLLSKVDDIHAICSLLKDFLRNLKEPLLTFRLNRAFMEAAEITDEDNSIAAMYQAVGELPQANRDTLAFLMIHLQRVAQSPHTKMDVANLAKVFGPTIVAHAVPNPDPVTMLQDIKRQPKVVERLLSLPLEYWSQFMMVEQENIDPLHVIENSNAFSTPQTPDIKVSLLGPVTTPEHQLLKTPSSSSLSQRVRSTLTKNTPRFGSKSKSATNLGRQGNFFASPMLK

inhibition, inactive:
C/C=C/c1ccc(OCCN2CCc3ccccc3C2)c(OC)c1 17.9%
Cc1ccc(C)c(NC(=O)CN(C)C(=O)c2cc([N+](=O)[O-])ccc2N2CCOCC2)c1 5.45%
Cc1ccc(SCC(=O)OCC(=O)N(CC(C)C)C2CCS(=O)(=O)C2)cc1C (centres undefined) 9.24%
O=C(COC(=O)COc1ccc(Cl)cc1Br)NC1CC1 -1.39%
O=C(NCCN1CCOCC1)c1ccc(CS(=O)c2ccccc2Cl)o1 (centres undefined) -0.13%
COc1ccc(N2CCN(Cc3nc4sc(C)c(C)c4c(=O)[nH]3)CC2)cc1 -6.7%
COc1ccc(/C=C2/NC(=O)N(Cc3ccccc3F)C2=O)cc1OC 5.3%
COc1cc(/C=C2/NC(=O)N(Cc3ccccc3F)C2=O)cc(OC)c1O 26.3%
CSc1ccc(CN2CCC(n3nccc3NC(=O)C3CCOC3)CC2)cc1 (centres undefined) 3.42%
CC(=O)c1ccc(NC(=O)C[n+]2cccc(C)c2)cc1 8.06%
Cc1ccc[n+](CC(=O)Nc2ccc(C)c(C)c2)c1 -1.74%
CC(=O)Nc1ccc(NC(=O)CCc2ccc(C)o2)cc1 10.6%
Cc1ccc(NC(=O)CCc2ccc(C)o2)cc1 -3.13%
CCOC(=O)C1C(c2cc(OC)c(O)c(OC)c2)NC(=S)NC1(O)C(F)(F)F (centres undefined) 4.21%
Cc1ccc(CNC(=O)C(c2ccccc2)c2ccccc2)cc1 6.74%
COc1ccc(S(=O)(=O)NNC(=O)c2cc3ccccc3o2)cc1 9.6%
O=C(NC1CC1)c1cc(F)c(F)cc1Cl 6.75%
O=C(/C=C/c1ccc(Br)o1)Nc1nccs1 -0.09%
O=C(Nc1ccc2c(c1)OC1(CCCC1)O2)C1CC1 9.85%
Nc1ccc2c(c1)OC1(CCCCC1)O2 22.8%
CC(O)[C@H]1CNC(=O)C(=O)N1CCc1cccc(F)c1 (some centres undefined) 5.42%
COc1ccc(CN2CCC(C(=O)N3CCN(c4ccccc4F)CC3)CC2)cc1OC 8.86%
CCOc1ccc(CN2CCC(C(=O)N3CCN(c4ccccc4F)CC3)CC2)cc1OC 23.7%
COc1ccccc1N1CCN(Cc2ccsc2)CC1 25.3%
COc1cc(CN2CCN(c3cccc(C)c3C)CC2)cc(OC)c1O 27%
O=C(C1CC1)N1CCN(Cc2ccccc2)CC1 7.23%
CCN1CCN(C(=O)C2CCN(Cc3cc(Cl)ccc3O)CC2)CC1 12.1%
COc1ccccc1N1CCN(Cc2ccc(Br)o2)CC1 29.6%
COc1cc(CN2CCC(C(=O)N3CCN(c4ccccc4F)CC3)CC2)cc(OC)c1O 23.4%
CCC(C)NC(=O)C1c2ccccc2C(=O)N1Cc1ccc(F)cc1 (centres undefined) 8.48%
COc1ccc(NC(=O)CCCC(=O)O)cc1Cl 4.87%
CC(=O)c1ccc(S(=O)(=O)NCCC(=O)OC(C)C(=O)Nc2ccc(F)cc2)cc1 (centres undefined) 5.33%
N#C/C(=C\c1cn(CC(=O)N2CCCCC2)c2ccccc12)C(=O)NCc1ccc2c(c1)OCO2 8.24%
Cc1cc(NC(=O)c2ccc(C#N)cc2)n(-c2ccccn2)n1 4.99%
N#Cc1ccc(OCc2nnc(SCC(=O)N3CCCc4ccccc43)n2-c2ccccc2)cc1 3.45%
CCCCN(C)CCNC(=O)Cn1c(=O)sc2ccccc21 5.94%
NC(N)=Nc1ccc(C=C2C=Cc3ccccc32)cc1 1.28%
C=CCN(CC=C)Cc1nc(N)nc(Nc2ccccc2C)n1 6.1%
CC1(C)CC(=O)C([N+](=O)[O-])=C(NCCCC(=O)O)C1 6.3%
CCOC(=O)CN=C1CC(C)(C)CC2=C1Sc1ncnc(N(C)C)c1N2 6.53%
Cc1ccc(S(=O)(=O)/N=C/N(C)C)cc1 4.85%
O=C(NCc1ccco1)c1ccc(S(=O)(=O)N2CCOCC2)cc1 12.1%
CCOC(=O)c1ccc(NC(=O)Nc2c(C)nn(C)c2C)cc1 6.05%
CC1CC(=O)N(c2ccc(NCCc3ccccc3)c([N+](=O)[O-])c2)C1=O (centres undefined) 12.4%
COc1ccc(CCNc2ccc(N3C(=O)CC(C)C3=O)cc2[N+](=O)[O-])cc1 (centres undefined) 3.45%
COCCNC(=O)C1CCCN(S(=O)(=O)c2c(C)noc2/C=C/c2cccs2)C1 (centres undefined) 5.26%
Cc1cc(Cc2cc(C)c(N)cc2C)c(C)cc1N 11.3%
Cc1cc(C)c(N)cc1C 5.41%
COc1ccc(S(=O)(=O)N(C)C[C@H]2Oc3c(NC(=O)C4CC4)cccc3C(=O)N([C@H](C)CO)C[C@@H]2C)cc1 13.9%
CC(=O)c1c(Nc2cccc(F)c2)oc(C)cc1=O 8.68%
CCc1ccc(Nc2oc(C)cc(=O)c2C(C)=O)cc1 2.6%
O=C(c1cccc(NS(=O)(=O)c2ccc(Br)cc2)c1)N1CCN(c2ccccc2O)CC1 -1.11%
CC(O)CNc1nc2ccccc2n1CC(=O)NC12CC3CC(CC(C3)C1)C2 (centres undefined) -6.35%
O=C(Nc1ccccc1)c1cccc(NC(=O)c2ccco2)c1 11.5%
CCOc1ccc(OCCOCCNCCOC)cc1 12.8%
Cc1cc(Cl)cc(C)c1OCCNCc1ccccc1 26.3%
CCCOc1ccc(OCCOCCNCc2ccccc2)cc1 19.2%
O=[N+]([O-])c1ccccc1OCCCNCc1ccccc1 21.2%
O=[N+]([O-])c1ccccc1OCCOc1ccccc1[N+](=O)[O-] 7.67%
Clc1cccc(Cl)c1OCCOCCNCc1ccccc1 22.1%
CCc1cc(OCCCCNCc2ccccc2)ccc1Cl 28.9%
Cc1cc(OCCOCCN(C)C)ccc1Cl 9.69%
CC1(c2nnc(-c3cccc(Cl)c3)o2)CC(c2ccccc2)=NO1 (centres undefined) 6.54%
CCN(CC)CCCNC(=O)C1CCCN(c2nnc(N3CCCC3=O)s2)C1 (centres undefined) 8.15%
Cc1ccccc1C(=O)N1CCC(C(=O)Nc2ccccn2)CC1 3.54%
CC1CCCC(C)N1CC(O)COC1CCC(C(C)(C)C)CC1 (centres undefined) 8.37%
CC(C)(C)c1cccc(OCCCSc2ncccn2)c1 4.61%
O=C(N/C(=C/c1ccc(Br)cc1)C(=O)N1CCCCC1)c1ccccc1F 8.71%
Cc1cc(C)c(OCCCNCc2ccccc2)c(Br)c1 26.8%
COCCNCCCCOc1c(Cl)cc(C)cc1Br 27.8%
Cc1cc(Cl)c(OCCCNCc2ccccc2)c(Br)c1 30.3%
Cc1ccc(OCCNCc2ccccc2)c(C)c1 20.6%
Cc1cc(C)c(C)c(OCCOCCNCc2ccccc2)c1 17.1%
C=CCNCCCCOc1c(Cl)cc(C)cc1Br 29.7%
Cc1cc(C(=O)CSc2ccc3c(c2)OCCO3)c(C)n1C1CC1 6.62%
COc1ccc(C(=O)/C=C/c2ccccc2OC)c(OC(=O)c2ccc([N+](=O)[O-])cc2)c1 8.99%
COc1cccc(C2C(C(=O)c3cccs3)=C(O)C(=O)N2CCN2CCOCC2)c1 (centres undefined) -8.26%
O=C(NCc1ccccc1Cl)C1CCC(=O)N1Cc1ccc(F)cc1 (centres undefined) 11.4%
CN(CCOc1ccccc1)C(=S)Nc1ccc(OC(F)F)cc1 5.1%
O=C(c1ccc(Cl)cc1)N1CCN(C(=O)C2CCCCC2)CC1 7.43%
O=C1N/C(=C/c2ccc(Br)cc2)C(O)=C1C=NCc1ccccc1 3.27%
O=C1N/C(=C\c2ccccc2)C(O)=C1C=NCc1ccccc1 3.17%
COc1cc(NC(=O)CN2CCC(C(N)=O)(N3CCCCC3)CC2)c(OC)cc1Cl 0.16%
Cc1onc(-c2ccccc2)c1C(=O)N/N=C/c1cccc(O)c1 8.34%
CCOc1ccc(/C=N/NC(=O)c2c(-c3ccccc3)noc2C)cc1 10.9%
COc1cc(/C=N/NC(=O)c2c(-c3ccccc3)noc2C)cc(OC)c1OC 7.95%
CCCOc1ccc(/C=N/NC(=O)c2c(-c3ccccc3)noc2C)cc1OC 7.42%
CCOC(=O)c1c(C)n(C)c2cc(Br)c(C)cc12 -1.61%
CCc1nnc(NS(=O)(=O)c2ccc(N=Cc3c(C)[nH]n(-c4cccc(Cl)c4)c3=O)cc2)s1 9.47%
Cc1nn(C)cc1CNC(=O)c1ccccc1Br -6.9%
CC(Oc1ccc2ccc(=O)oc2c1)C(=O)c1ccccc1 (centres undefined) 8.03%
CN(C)CCNC(=O)c1c(NC(=O)c2ccccc2)sc2c1CCCC2 11.8%
NCCNC(=O)c1c(NC(=O)c2ccccc2)sc2c1CCCC2 10.3%
CCCC(=O)Nc1cc(C)c(NC(=O)c2ccncc2)cn1 1.4%
CCOc1ccccc1NC(=O)COC(=O)C1CCC1 6.3%
O=C(O)Cn1cc(/C=C2/NC(=O)N(c3ccc(Cl)cc3)C2=O)c2ccccc21 8.99%
O=C1CCCC(=O)C1=Cc1c[nH]c2ccccc12 8.99%
O=C(O)Cn1cc(/C=C2\SC(=O)N(c3ccccc3)C2=O)c2ccccc21 0.86%
O=C1OC2(CCCC2)OC(=O)C1=Cc1c[nH]c2ccccc12 10.5%
